This passage reports composite z-score and z-score results from PubChem BioAssay.

The subject of experiment [1] is PRMT1 (protein arginine N-methyltransferase 1). The experiment in a line: PRMT1 binders on small-molecule microarrays, primary screen, biochemical, small-molecule microarray, 635 nm fluorescence (AID 1088).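 Also: binding of Prmt1 protein to compounds spotted on small-molecule microarray slides.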 Conditions: small-molecule microarray binding, higher = more signal.
Experiment [2] can be described thus: yeast growth modulation, basal conditions, primary screen, YJM789 clinical isolate, OD600, 24 h (AID 1089).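 Also: growth of clinical yeast isolate S. cerevisiae YJM 789 seeded 1000 cells per well; test concentration not given here.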 The settings on record: S. cerevisiae YJM789 growth, higher = more signal, called active from +8 up or from −8 down.
Experiment [3] can be described thus: fission yeast growth modulation, primary screen, strain 972, OD600, 24 h, no modulator (AID 1090).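 Also: basal condition with compound alone and no growth modifier present; test concentration not given here.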 Conditions: S. pombe 972 growth, higher = more signal, called active from +8 up or from −8 down.
Experiment [4] in a line: S. cerevisiae growth modulation with rapamycin, primary screen, strain BY4716, OD600, 96 h (AID 1091). Also: test concentration not given here. Conditions: higher = more signal, called active from +8 up or from −8 down.
For experiment [5], the target named is Torsin-1A-interacting protein 2 (Homo sapiens) (UniProt Q8NFQ8). The experiment in a line: LULL1 binders on small-molecule microarray, primary screen, cell lysate, human LULL1 lysate, 635/667 nm fluorescence (AID 1092).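 Also: probe is lysate of COS7 cells overexpressing human LULL1; score merges per-feature 667 nm fluorescence with signal-to-noise.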 The settings on record: hLULL1 lysate binding, 635 nm fluorescence, higher = more signal.
Sequence of Torsin-1A-interacting protein 2 (Homo sapiens) (Q8NFQ8 whole entry, looked up): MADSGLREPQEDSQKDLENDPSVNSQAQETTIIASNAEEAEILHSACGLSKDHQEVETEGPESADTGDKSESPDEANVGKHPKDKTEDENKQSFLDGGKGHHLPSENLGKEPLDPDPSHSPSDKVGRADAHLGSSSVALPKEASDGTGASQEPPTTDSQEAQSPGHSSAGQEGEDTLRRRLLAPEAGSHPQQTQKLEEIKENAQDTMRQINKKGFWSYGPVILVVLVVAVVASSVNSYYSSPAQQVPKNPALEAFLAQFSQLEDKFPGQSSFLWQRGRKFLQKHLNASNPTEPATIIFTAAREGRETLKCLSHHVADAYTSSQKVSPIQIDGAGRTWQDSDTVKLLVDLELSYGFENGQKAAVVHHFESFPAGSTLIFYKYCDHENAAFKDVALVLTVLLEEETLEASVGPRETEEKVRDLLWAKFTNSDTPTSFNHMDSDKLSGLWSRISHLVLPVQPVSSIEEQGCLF
Experiment [6] can be described thus: E. coli growth modulation, two-sided OD650, primary screen, E. coli filamentation project, strain DRC41, 24 h (AID 1093).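 Also: MC1000 strain lacking acrAB efflux and sulA so SOS filamentation is blocked; test concentration not given here.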 The settings on record: OD650, 24 h, higher = more signal, called active from +8 up or from −8 down.
Experiment [7] can be described thus: small-molecule microarray binders of probe aLefty2, primary screen, biochemical, biotinylated probe, 635/667 nm fluorescence (AID 1094).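 Also: score merges spot fluorescence near 667 nm with spot signal-to-noise ratio.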 Conditions: higher = more signal.
In experiment [8] the test system is Noggin (protein binding on small-molecule microarray). The experiment in a line: Noggin binders on small-molecule microarray, primary screen, biochemical, 635/667 nm fluorescence (AID 1095).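 Also: score merges 667 nm feature fluorescence with signal to noise over triplicate slides.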 Conditions: 635 nm fluorescence, higher = more signal.
Experiment [9] has as its target Neurogenic locus notch homolog protein 3 (Homo sapiens) (UniProt Q9UM47). Nature of the experiment: NOTCH3 binders on small-molecule microarray, primary screen, biochemical, 635/667 nm fluorescence (AID 1096). Conditions: NOTCH3 binding, 635 nm fluorescence, higher = more signal.
A short description of experiment [10]: small-molecule microarray binders of probe aEGFR, primary screen, biochemical, biotinylated probe, 635/667 nm fluorescence (AID 1097).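 Also: probe is a biotinylated anti-EGFR antibody binding compounds printed on slides; score combines fluorescence near 667 nm and signal to noise of each spot.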 Conditions: higher = more signal.
The test system of experiment [11] is Plasmodium falciparum Sir2 (PF13_0152, Sir2A). Nature of the experiment: pfSir2 binders on small-molecule microarrays, primary screen, biochemical, small-molecule microarray, 635 nm fluorescence (AID 1098).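 Also: score merges spot fluorescence intensity with its signal-to-noise ratio.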 The settings on record: small-molecule microarray binding, fluorescence 635 nm; higher = more signal.
Experiment [12] can be described thus: small-molecule microarray binders of probe aDKK1, primary screen, biochemical, biotinylated probe, 635/667 nm fluorescence (AID 1099).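 Also: score merges 667nm spot fluorescence with signal to noise across triplicate slides; reference of the scale not given here.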 Conditions: higher = more signal.
Experiment [13] is described as follows: small-molecule microarray binders of probe aCHRDL2, primary screen, biochemical, biotinylated probe, 635/667 nm fluorescence (AID 1100). The settings on record: higher = more signal.
A short description of experiment [14]: splicing luciferase reporter signal modulators, primary screen, spliceosome inhibition project, cell-based, HEK293, splice +/- reporter (AID 1101).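 Also: HEK293 cells carrying a splicing-competent luciferase reporter gene; test concentration not given here.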 The settings on record: luminescence, 24 h, higher = more signal, called active from +8 up or from −8 down. On the technique in general: In a reporter assay the amount or activity of a reporter protein is the signal.

Experiment [15] deals with Fibroblast growth factor 10 (Homo sapiens) (UniProt O15520). Nature of the experiment: FGF10 binders on small-molecule microarrays, primary screen, biochemical, small-molecule microarray, 635 nm fluorescence (AID 1102). Conditions: FGF10 binding, fluorescence 635 nm, higher = more signal.
Sequence of Fibroblast growth factor 10 (Homo sapiens) (O15520 whole entry, looked up): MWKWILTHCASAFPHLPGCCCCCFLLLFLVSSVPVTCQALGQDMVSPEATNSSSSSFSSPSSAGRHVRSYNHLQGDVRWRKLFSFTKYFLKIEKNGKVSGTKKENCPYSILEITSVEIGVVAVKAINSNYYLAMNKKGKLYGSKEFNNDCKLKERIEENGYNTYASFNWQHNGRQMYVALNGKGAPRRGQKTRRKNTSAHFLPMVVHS
The test system of experiment [16] is glycogen synthase kinase-3 (GSK3A per assay name; protocol says GSK3B). The experiment in a line: GSK3 binders on small-molecule microarrays, primary screen, biochemical, small-molecule microarray, 635 nm fluorescence, GSK3A (AID 1103). Also: the record names both GSK3A and GSK3B. The settings on record: small-molecule microarray binding, fluorescence 635 nm; higher = more signal.
The target in experiment [17] is Epidermal growth factor receptor (Homo sapiens) (UniProt P00533). Nature of the experiment: EGFR binders on small-molecule microarrays, primary screen, biochemical, small-molecule microarray, 635 nm fluorescence (AID 1104).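 Also: score merges 667 nm emission intensity with spot signal to noise over triplicate slides.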 The settings on record: EGFR binding, higher = more signal.
Sequence of Epidermal growth factor receptor (Homo sapiens) (P00533 whole entry, looked up): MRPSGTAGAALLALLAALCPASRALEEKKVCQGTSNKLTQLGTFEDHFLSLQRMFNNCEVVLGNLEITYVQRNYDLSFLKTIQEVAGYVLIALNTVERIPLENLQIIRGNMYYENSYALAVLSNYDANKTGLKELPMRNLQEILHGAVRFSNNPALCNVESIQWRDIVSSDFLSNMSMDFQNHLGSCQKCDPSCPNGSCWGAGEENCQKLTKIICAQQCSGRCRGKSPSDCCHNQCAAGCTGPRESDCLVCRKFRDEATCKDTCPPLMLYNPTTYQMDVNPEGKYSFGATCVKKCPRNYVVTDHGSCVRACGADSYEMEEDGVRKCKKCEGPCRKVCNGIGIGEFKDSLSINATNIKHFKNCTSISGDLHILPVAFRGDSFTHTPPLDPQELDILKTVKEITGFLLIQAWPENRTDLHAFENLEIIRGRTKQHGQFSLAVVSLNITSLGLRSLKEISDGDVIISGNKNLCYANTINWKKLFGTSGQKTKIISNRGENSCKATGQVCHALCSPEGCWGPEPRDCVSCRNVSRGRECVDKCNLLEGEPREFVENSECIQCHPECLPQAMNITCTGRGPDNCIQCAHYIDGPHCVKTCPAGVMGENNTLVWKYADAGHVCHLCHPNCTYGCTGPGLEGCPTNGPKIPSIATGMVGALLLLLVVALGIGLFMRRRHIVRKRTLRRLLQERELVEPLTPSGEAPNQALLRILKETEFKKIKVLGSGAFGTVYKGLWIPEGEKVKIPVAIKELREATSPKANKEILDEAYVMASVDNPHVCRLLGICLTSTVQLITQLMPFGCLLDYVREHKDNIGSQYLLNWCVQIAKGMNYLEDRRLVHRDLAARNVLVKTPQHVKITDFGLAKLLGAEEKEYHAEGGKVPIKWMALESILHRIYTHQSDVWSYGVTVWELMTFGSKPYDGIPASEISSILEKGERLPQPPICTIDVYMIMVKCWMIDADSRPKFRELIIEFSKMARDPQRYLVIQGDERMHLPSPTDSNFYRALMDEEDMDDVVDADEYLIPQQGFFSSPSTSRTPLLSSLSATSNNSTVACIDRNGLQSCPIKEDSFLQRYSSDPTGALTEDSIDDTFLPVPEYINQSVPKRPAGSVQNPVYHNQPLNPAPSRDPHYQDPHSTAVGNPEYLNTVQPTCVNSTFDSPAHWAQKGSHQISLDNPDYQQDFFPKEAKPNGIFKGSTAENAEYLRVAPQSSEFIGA
Experiment [18] has as its target Follistatin-related protein 3 (Homo sapiens) (UniProt O95633). The experiment in a line: FSTL3 binders on small-molecule microarrays, primary screen, biochemical, small-molecule microarray, 635 nm fluorescence (AID 1105).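 Also: score merges emission near 667 nm and signal to noise per printed spot across three slides.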 The settings on record: FSTL3 binding, higher = more signal.
Experiment [19] has as its target Dickkopf-related protein 1 (Homo sapiens) (UniProt O94907). The experiment in a line: DKK1 binders on small-molecule microarrays, primary screen, biochemical, small-molecule microarray, 635 nm fluorescence scan (AID 1106).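 Also: score merges emission near 667 nm with signal to noise over three replicate slides.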 Conditions: DKK1 binding, higher = more signal.
Experiment [20] concerns Inhibin beta A chain (activin A). Nature of the experiment: INHBA (activin A) binders on microarrays, primary screen, biochemical, small-molecule microarray, 635 nm fluorescence scan (AID 1107).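 Also: mouse activin A protein probed at 4.33 µg/mL on printed slides; score merges bound-protein fluorescence near 667 nm with spot signal-to-noise.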 Conditions: small-molecule microarray binding, higher = more signal.

Activity calls are given as the source filed them.

Sequence of Follistatin-related protein 3 (Homo sapiens) (O95633 whole entry, looked up): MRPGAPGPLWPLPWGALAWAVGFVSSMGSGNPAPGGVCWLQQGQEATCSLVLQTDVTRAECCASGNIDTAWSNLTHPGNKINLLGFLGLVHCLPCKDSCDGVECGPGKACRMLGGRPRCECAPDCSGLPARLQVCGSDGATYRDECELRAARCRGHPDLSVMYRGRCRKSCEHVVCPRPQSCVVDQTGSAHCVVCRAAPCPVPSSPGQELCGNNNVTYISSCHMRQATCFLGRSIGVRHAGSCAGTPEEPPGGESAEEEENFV
Sequence of Neurogenic locus notch homolog protein 3 (Homo sapiens) (Q9UM47 whole entry, looked up): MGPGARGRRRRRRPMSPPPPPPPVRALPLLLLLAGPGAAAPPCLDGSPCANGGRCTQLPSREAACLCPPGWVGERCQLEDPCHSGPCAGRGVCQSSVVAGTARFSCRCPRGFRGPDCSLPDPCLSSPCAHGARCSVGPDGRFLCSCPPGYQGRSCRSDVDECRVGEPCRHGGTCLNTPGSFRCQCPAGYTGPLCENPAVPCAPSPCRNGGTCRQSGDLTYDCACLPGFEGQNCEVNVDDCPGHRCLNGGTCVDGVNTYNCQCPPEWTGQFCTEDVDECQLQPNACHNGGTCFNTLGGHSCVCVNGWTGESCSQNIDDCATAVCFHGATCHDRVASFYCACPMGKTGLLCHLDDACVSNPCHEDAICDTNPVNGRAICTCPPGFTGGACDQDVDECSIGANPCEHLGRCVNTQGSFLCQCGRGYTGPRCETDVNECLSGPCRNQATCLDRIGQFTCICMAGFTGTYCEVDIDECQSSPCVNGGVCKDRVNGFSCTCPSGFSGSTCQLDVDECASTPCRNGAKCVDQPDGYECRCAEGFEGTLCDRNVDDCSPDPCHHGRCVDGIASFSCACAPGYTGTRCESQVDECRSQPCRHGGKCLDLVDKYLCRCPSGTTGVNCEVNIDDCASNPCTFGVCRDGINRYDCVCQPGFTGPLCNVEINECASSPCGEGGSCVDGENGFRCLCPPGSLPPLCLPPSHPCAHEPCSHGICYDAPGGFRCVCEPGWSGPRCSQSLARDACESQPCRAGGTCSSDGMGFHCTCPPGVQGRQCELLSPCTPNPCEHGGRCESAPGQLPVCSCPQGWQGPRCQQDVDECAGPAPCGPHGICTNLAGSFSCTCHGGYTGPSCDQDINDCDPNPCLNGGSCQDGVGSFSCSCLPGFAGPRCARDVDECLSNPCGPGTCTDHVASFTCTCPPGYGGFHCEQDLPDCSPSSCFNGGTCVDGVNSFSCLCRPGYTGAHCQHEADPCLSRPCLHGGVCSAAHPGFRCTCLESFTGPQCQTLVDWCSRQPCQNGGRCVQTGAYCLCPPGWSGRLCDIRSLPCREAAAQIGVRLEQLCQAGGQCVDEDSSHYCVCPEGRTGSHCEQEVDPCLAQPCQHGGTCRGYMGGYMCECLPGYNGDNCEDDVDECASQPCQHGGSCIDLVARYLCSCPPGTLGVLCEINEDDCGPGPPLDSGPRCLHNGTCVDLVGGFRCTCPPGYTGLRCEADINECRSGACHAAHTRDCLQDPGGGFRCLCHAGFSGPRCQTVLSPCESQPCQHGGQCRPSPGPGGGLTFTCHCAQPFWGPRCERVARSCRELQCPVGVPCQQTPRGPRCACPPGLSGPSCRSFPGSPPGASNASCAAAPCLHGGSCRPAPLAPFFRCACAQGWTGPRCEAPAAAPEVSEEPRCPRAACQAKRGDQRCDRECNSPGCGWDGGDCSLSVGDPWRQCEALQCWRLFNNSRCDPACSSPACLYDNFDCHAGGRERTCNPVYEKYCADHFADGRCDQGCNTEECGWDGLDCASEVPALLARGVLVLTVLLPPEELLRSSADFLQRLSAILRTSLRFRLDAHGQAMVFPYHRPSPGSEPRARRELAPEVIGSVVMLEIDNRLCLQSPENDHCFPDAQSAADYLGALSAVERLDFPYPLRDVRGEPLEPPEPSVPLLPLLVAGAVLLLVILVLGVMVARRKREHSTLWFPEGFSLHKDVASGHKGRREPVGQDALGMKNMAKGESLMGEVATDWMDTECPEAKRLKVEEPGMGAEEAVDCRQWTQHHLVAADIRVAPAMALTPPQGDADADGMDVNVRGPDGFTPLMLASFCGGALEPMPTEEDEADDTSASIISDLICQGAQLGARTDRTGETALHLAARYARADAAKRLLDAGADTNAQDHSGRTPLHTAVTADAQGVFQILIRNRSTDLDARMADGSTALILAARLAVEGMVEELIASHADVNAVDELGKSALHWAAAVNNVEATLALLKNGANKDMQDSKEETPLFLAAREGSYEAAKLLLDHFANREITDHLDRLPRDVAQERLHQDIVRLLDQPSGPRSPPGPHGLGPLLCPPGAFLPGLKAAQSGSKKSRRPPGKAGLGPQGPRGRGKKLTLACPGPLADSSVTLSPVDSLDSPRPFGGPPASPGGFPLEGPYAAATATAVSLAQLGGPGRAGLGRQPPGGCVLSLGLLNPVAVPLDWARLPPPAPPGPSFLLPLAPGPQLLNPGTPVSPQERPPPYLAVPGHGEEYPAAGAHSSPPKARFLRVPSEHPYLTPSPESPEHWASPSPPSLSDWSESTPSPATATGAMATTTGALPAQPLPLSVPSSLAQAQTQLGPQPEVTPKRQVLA
Sequence of Dickkopf-related protein 1 (Homo sapiens) (O94907 whole entry, looked up): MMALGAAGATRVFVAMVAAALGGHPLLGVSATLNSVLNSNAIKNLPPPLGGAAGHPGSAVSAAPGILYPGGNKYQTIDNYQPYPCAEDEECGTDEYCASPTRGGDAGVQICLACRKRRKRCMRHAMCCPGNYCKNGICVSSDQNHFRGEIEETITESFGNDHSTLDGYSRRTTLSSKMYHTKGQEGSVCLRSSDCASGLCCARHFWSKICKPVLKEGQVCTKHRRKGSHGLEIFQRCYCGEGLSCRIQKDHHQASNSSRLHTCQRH

Regarding `CC(C)CON=C1C[C@@H](O)[C@@H](O)[C@@H]2[C@@H]3C(=O)N(C(C)(C)C)C(=O)[C@@H]3CC[C@H]12`, the composite z-score was 0.829 in [1]; 1.96 in experiment [5]; 0.0577 in [7]; -0.316 in experiment [8]; -0.562 in experiment [9]; -0.0966 in experiment [10]. Further, the composite z-score is 0.801 in experiment [11]; 0.454 in experiment [12]; 0.562 in experiment [13]; -0.294 in [15]; -0.516 in [16]; -0.205 in experiment [17]. The composite z-score was -0.743 in experiment [18], -0.82 in experiment [19] and -0.576 in [20]. The z-score in [2] is -0.318 (inactive); in experiment [3], 0.674 (inactive); in experiment [4] it was 0.0851 (inactive); in experiment [6] it was 0.573 (inactive); in [14], 0.886 (inactive).
Turning to `C=COC[C@@H]1CN2[C@@H](CC[C@@H](C)[C@@H]2c2ccc(Br)cc2)C(=O)O1`, the composite z-score in experiment [1] is 0.217; in experiment [5], 0.0749; in experiment [7], -0.0769; in experiment [8], -0.0482; in experiment [9], -0.906; in [10], -0.267. The composite z-score was 0.0845 in experiment [11]; -0.319 in [12]; -0.0905 in [13]; -0.472 in experiment [15]; -0.413 in experiment [16]; -0.46 in experiment [17]. Also, the composite z-score in [18] is -0.46; in experiment [19], -0.0521; in experiment [20] it was 1.47. Moreover, the z-score in [2] is -0.872 (inactive); in experiment [3], -17.1 (active); in [4], -0.61 (inactive); in experiment [6], -0.756 (inactive); in experiment [14], -0.589 (inactive).
Take `O=C1C=C[C@@H](O)[C@@H]2[C@@H]3C(=O)N(c4ccc(F)cc4F)C(=O)[C@@H]3CC[C@@H]12`: the composite z-score in experiment [1] was 0.0661; in experiment [5] it was 0.587; in experiment [7] it was -0.247; in experiment [8] it was 1.08; in [9], 0.134; in experiment [10], -0.162. Moreover, the composite z-score in [11] is 0.519; in experiment [12], -0.241; in [13], -0.43; in experiment [15] it was 0.925; in [16], 0.39; in experiment [17] it was 0.462. The composite z-score is 0.39 in [18], 0.664 in [19] and -1.12 in experiment [20]. For the same compound, the z-score is -2.33 (inactive) in [2]; -2.21 (inactive) in [3]; -0.724 (inactive) in [4]; -0.421 (inactive) in experiment [6]; -1.21 (inactive) in experiment [14].
As to `C=CC[C@@H]1C=C[C@H](ON=C2[C@H]3CCn4c(=O)n(-c5ccccc5)c(=O)n4[C@H]3[C@H](O)[C@@H]3O[C@H]23)[C@@H](CO)O1`, the composite z-score in experiment [1] is -0.41; in [5] it was -0.114; in experiment [7], -0.257; in [8], 0.308; in experiment [9] it was -0.0701; in experiment [10], 0.0434. Also, the composite z-score in [11] was 0.482; in experiment [12], -0.378; in [13] it was -0.548; in experiment [15], 0.51; in experiment [16] it was -0.596; in experiment [17] it was 0.55. Also, the composite z-score in experiment [18] is 0.485; in [19] it was 0.536; in [20], 0.376. Moreover, the z-score in experiment [2] was 0.552 (inactive); in [3], 0.383 (inactive); in experiment [4] it was 1.04 (inactive); in experiment [6] it was 0.607 (inactive); in [14], 0.492 (inactive).
With `CC(=O)O[C@H]1C2=CO[C@H](C)[C@H]3[C@H]4C5=C([C@H](O)[C@H]6O[C@H]6C5=O)[C@H](OC4C)[C@@]23C(=O)[C@@H]2O[C@@H]21` (stereo not given in full), the composite z-score in [1] is 0.593; in experiment [5], 0.946; in [7], -0.299; in experiment [8], 0.433; in experiment [9], 0.392; in experiment [10], -0.0047. Further, the composite z-score in experiment [11] was 1.74; in experiment [12], -0.238; in [13], -0.647; in [15], 0.916; in [16] it was -0.0987; in [17], -0.121. Besides, the composite z-score came out at 0.0068 in experiment [18], 0.538 in experiment [19] and 0.528 in experiment [20]. In addition, the z-score in [2] was 0.116 (inactive); in [3], 0.197 (inactive); in [4] it was 0.0253 (inactive); in experiment [6], -0.681 (inactive); in experiment [14], -4.6 (inactive).
